Source: ChEMBL document CHEMBL1961873, “Compounds: GSK PKIS; Assays: Nanosyn kinase panel” (2012)

Legend:
[1] = molecular target: T1, Ephrin type-B receptor 2 (Homo sapiens) (UniProt P29323); conditions: at 1 µM
T1 sequence (whole entry): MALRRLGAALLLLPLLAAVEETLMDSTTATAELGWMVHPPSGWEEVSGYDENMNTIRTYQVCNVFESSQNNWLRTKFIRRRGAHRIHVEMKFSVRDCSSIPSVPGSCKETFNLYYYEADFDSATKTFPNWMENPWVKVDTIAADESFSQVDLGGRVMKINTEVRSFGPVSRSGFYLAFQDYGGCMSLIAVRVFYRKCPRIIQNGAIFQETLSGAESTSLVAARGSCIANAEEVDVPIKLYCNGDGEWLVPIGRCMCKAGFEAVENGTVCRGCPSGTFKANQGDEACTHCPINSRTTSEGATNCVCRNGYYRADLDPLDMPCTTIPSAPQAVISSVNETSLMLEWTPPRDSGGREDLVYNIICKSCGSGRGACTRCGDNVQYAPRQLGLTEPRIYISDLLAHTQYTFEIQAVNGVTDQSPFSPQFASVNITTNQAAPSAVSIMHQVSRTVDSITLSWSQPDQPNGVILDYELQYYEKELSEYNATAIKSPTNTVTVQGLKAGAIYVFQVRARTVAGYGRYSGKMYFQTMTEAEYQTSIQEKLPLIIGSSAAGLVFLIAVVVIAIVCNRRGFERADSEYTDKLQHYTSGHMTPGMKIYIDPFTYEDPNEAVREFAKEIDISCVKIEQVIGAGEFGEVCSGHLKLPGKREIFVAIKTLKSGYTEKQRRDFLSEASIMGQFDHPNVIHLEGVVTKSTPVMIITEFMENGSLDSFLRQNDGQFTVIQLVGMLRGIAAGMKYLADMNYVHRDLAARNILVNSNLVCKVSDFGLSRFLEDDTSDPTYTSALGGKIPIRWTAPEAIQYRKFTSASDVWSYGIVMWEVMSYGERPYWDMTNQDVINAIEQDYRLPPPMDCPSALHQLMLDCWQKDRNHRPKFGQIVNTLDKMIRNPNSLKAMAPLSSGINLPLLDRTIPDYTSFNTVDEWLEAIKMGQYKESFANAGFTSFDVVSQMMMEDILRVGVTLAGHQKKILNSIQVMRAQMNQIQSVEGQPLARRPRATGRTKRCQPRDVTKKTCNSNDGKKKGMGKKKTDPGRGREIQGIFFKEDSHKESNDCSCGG

[2] = molecular target: T2, Ephrin type-B receptor 3 (Homo sapiens) (UniProt P54753); conditions: at 0.1 µM
T2 sequence (whole entry): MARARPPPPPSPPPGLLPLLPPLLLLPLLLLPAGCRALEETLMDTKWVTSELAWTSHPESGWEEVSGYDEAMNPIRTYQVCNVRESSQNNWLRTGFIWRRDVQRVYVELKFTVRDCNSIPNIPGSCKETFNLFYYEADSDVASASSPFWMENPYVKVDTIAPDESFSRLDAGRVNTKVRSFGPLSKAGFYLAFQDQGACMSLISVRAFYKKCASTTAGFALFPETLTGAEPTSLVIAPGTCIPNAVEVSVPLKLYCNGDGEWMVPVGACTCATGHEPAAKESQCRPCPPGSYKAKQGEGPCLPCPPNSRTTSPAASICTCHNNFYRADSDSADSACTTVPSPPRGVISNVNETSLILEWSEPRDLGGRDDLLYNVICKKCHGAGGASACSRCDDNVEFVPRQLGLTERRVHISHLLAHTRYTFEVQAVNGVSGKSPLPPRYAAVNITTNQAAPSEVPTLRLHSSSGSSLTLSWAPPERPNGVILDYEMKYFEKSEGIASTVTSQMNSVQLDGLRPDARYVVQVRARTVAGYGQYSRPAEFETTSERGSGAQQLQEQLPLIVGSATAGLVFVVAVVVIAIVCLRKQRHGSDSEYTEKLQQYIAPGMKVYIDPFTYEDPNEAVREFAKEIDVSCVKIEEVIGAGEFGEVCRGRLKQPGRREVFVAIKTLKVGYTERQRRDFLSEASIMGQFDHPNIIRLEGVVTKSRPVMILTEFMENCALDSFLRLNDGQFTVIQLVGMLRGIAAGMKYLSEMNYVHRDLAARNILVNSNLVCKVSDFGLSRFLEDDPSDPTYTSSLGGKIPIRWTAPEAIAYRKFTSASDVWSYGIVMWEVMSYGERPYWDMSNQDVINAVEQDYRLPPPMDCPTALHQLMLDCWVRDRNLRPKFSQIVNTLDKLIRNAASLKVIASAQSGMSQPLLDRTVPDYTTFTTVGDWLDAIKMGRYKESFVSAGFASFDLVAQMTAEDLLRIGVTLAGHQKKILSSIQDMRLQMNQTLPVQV

[3] = molecular target: T2, Ephrin type-B receptor 3 (Homo sapiens); conditions: at 1 µM
[4] = molecular target: T3, Ephrin type-B receptor 4 (Homo sapiens) (UniProt P54760); conditions: at 0.1 µM
T3 sequence (whole entry): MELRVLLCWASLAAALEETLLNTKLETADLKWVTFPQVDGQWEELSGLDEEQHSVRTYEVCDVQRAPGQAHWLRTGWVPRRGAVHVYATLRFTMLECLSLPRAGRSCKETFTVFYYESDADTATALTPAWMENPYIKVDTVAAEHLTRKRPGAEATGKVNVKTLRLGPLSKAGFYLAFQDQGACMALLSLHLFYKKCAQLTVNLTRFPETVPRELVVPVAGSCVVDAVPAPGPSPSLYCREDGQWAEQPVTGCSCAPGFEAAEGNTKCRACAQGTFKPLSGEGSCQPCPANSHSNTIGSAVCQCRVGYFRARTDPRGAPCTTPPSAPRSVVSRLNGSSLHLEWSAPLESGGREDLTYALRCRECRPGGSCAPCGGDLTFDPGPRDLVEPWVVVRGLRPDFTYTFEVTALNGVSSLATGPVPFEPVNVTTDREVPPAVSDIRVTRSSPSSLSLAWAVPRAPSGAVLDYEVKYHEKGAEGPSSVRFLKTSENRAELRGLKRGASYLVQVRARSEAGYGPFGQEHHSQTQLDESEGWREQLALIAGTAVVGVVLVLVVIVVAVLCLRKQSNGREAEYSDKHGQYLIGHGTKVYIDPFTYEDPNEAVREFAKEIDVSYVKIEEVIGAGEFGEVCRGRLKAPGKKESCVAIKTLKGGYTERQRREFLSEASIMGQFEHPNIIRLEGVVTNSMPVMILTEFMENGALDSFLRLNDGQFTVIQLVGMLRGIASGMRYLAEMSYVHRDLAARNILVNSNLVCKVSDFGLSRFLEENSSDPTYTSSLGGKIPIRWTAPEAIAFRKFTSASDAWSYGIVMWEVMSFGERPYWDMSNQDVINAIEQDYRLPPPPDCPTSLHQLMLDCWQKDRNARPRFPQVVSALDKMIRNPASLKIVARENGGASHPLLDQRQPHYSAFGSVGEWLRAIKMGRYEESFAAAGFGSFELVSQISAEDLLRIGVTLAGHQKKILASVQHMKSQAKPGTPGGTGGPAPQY

[5] = molecular target: T3, Ephrin type-B receptor 4 (Homo sapiens); conditions: at 1 µM
[6] = molecular target: Receptor tyrosine-protein kinase erbB-2 (Homo sapiens) (UniProt P04626); conditions: at 0.1 µM
Receptor tyrosine-protein kinase erbB-2 (Homo sapiens), sequence (P04626 whole entry): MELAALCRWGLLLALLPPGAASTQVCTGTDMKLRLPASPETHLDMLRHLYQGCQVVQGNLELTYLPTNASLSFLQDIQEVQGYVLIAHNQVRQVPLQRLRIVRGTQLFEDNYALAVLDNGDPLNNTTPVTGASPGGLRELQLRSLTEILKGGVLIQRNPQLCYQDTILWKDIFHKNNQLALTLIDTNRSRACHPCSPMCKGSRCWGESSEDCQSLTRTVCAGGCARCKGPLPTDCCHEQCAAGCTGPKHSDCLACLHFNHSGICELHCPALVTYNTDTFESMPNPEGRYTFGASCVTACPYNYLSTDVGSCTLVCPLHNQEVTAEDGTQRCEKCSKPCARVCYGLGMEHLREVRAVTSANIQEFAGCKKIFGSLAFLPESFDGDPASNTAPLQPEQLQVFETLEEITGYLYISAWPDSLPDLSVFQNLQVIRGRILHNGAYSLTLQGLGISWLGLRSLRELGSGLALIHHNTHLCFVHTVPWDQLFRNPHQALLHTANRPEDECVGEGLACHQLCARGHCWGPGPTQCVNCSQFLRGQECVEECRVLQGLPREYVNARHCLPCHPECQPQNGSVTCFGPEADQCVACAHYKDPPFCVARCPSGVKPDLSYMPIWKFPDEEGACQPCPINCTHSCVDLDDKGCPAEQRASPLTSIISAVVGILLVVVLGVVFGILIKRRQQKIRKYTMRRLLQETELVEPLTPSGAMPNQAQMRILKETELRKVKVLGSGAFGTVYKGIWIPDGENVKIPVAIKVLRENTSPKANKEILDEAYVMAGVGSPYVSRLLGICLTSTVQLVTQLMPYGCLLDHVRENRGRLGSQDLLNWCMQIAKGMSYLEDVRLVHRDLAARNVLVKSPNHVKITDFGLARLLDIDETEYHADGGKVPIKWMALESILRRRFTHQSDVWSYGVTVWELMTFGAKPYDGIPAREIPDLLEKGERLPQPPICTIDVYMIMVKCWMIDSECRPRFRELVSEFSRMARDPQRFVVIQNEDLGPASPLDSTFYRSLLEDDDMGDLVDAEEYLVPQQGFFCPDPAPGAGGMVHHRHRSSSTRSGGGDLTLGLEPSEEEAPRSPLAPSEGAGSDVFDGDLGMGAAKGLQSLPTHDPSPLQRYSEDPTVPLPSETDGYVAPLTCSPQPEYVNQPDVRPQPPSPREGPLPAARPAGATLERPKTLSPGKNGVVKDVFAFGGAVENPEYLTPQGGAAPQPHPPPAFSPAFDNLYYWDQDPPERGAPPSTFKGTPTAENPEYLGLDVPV

[7] = molecular target: Receptor tyrosine-protein kinase erbB-2 (Homo sapiens) (UniProt P04626); conditions: at 1 µM
[8] = molecular target: Receptor tyrosine-protein kinase erbB-4 (Homo sapiens) (UniProt Q15303); conditions: at 0.1 µM
Receptor tyrosine-protein kinase erbB-4 (Homo sapiens), sequence (Q15303 whole entry): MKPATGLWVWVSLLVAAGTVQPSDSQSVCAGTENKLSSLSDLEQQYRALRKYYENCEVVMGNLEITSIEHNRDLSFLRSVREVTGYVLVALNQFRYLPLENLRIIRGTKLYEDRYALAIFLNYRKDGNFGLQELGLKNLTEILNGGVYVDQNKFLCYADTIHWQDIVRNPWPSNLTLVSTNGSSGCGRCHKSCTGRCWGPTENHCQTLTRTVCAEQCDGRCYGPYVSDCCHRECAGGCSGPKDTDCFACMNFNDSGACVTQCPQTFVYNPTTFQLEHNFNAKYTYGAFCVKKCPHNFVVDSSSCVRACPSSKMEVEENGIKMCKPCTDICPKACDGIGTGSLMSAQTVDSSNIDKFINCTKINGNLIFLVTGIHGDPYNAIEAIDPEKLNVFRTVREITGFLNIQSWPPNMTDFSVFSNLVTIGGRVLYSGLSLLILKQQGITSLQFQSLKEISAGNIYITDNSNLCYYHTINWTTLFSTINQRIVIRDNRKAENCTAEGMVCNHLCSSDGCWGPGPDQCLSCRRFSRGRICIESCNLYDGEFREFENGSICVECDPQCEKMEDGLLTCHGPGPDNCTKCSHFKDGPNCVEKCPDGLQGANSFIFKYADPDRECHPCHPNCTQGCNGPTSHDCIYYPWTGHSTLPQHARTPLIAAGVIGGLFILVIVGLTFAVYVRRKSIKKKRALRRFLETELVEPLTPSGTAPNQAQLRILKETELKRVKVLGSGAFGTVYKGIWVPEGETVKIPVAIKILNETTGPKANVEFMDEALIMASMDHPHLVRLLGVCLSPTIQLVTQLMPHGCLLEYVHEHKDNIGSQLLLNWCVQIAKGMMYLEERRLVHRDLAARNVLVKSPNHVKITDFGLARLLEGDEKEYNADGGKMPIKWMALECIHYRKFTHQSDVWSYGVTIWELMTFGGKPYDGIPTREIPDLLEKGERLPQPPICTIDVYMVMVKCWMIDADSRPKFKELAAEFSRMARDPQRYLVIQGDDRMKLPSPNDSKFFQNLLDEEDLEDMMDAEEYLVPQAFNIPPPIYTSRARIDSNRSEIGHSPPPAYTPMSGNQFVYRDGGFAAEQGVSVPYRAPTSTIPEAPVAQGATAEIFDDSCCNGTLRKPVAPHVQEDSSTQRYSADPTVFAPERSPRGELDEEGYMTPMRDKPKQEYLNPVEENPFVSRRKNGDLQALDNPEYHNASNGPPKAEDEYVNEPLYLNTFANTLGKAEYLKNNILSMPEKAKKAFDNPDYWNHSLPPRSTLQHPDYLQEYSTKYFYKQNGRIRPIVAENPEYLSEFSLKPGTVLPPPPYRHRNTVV

[9] = molecular target: Receptor tyrosine-protein kinase erbB-4 (Homo sapiens) (UniProt Q15303); conditions: at 1 µM
[10] = molecular target: Tyrosine-protein kinase Fer (Homo sapiens) (UniProt P16591); conditions: at 0.1 µM
[11] = molecular target: Tyrosine-protein kinase Fer (Homo sapiens) (UniProt P16591); conditions: at 1 µM
[12] = molecular target: Tyrosine-protein kinase Fes/Fps (Homo sapiens) (UniProt P07332); conditions: at 0.1 µM
[13] = molecular target: Tyrosine-protein kinase Fes/Fps (Homo sapiens) (UniProt P07332); conditions: at 1 µM
[14] = molecular target: Fibroblast growth factor receptor 1 (Homo sapiens) (UniProt P11362); conditions: at 0.1 µM
Fibroblast growth factor receptor 1 (Homo sapiens), sequence (P11362 22-822 limits assumed): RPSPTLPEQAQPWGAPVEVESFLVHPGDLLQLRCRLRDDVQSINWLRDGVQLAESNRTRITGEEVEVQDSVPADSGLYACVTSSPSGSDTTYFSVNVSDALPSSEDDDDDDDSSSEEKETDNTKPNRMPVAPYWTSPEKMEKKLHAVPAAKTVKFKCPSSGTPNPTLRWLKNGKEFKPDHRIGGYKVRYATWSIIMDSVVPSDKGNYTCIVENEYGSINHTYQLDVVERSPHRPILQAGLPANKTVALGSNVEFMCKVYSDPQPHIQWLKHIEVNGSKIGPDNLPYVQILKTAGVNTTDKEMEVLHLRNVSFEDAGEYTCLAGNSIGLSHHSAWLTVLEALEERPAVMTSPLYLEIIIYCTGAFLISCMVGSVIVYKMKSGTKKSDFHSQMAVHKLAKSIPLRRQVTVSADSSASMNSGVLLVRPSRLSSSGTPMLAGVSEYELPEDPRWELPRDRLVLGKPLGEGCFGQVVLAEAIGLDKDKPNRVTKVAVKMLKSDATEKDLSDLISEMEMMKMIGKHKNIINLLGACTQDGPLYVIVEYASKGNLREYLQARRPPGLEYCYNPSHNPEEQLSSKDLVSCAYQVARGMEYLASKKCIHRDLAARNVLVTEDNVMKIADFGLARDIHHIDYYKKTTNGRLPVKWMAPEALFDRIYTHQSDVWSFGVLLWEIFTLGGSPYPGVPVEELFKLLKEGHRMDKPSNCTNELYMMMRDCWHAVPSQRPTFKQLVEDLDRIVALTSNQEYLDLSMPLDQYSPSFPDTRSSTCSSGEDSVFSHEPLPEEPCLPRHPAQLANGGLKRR

[15] = molecular target: Fibroblast growth factor receptor 1 (Homo sapiens) (UniProt P11362); conditions: at 1 µM
[16] = molecular target: Fibroblast growth factor receptor 2 (Homo sapiens) (UniProt P21802); conditions: at 0.1 µM
[17] = molecular target: Fibroblast growth factor receptor 2 (Homo sapiens) (UniProt P21802); conditions: at 1 µM
[18] = molecular target: Fibroblast growth factor receptor 3 (Homo sapiens) (UniProt P22607); conditions: at 0.1 µM
Fibroblast growth factor receptor 3 (Homo sapiens), sequence (P22607 23-806 limits assumed): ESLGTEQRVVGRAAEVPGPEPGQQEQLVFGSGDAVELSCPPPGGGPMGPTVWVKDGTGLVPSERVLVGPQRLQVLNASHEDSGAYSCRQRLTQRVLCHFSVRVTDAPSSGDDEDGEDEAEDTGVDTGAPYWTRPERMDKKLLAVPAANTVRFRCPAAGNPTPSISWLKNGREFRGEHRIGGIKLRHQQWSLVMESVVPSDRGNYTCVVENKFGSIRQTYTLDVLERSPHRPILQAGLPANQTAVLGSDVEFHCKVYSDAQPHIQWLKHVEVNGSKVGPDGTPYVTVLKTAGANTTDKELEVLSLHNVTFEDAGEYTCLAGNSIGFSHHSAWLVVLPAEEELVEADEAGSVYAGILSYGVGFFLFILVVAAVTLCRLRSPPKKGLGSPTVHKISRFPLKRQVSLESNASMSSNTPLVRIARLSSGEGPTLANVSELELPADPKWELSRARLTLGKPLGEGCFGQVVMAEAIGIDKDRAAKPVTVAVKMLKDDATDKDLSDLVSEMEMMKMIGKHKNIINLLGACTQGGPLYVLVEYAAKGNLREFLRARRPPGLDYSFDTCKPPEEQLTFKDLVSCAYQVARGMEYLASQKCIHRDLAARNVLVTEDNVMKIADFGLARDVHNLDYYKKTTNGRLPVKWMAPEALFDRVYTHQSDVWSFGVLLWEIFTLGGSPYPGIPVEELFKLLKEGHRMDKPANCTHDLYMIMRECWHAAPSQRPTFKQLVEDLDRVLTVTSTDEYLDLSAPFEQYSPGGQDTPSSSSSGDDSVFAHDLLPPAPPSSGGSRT

[19] = molecular target: Fibroblast growth factor receptor 3 (Homo sapiens) (UniProt P22607); conditions: at 1 µM
[20] = molecular target: Fibroblast growth factor receptor 4 (Homo sapiens) (UniProt P22455); conditions: at 0.1 µM;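 also: values are mean percent inhibition of FGFR4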
Fibroblast growth factor receptor 4 (Homo sapiens), sequence (P22455 22-802 limits assumed): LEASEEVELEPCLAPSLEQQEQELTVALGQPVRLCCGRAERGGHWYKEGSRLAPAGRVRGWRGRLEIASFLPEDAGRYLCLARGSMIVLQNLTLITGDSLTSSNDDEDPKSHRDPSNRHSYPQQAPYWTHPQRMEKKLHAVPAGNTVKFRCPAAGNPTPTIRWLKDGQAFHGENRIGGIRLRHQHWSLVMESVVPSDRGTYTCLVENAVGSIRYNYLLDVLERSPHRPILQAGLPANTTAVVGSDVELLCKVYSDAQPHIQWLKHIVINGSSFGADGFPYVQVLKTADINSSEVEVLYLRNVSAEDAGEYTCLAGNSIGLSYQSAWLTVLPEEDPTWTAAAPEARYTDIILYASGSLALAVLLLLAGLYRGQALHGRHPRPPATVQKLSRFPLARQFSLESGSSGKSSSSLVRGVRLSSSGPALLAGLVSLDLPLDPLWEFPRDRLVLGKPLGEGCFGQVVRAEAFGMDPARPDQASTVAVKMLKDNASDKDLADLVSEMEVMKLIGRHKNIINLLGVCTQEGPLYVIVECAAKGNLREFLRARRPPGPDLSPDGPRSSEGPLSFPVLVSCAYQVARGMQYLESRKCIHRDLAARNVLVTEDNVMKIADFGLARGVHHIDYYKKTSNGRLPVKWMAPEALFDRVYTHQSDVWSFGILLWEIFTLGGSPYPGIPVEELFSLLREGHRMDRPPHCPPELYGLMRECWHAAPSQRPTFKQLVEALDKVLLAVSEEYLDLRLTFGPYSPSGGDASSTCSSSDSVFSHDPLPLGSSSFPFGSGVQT

Compound	inhibition [1] [%]	inhibition [2] [%]	inhibition [3] [%]	inhibition [4] [%]	inhibition [5] [%]	inhibition [6] [%]	inhibition [7] [%]	inhibition [8] [%]	inhibition [9] [%]	inhibition [10] [%]	inhibition [11] [%]	inhibition [12] [%]	inhibition [13] [%]	inhibition [14] [%]	inhibition [15] [%]	inhibition [16] [%]	inhibition [17] [%]	inhibition [18] [%]	inhibition [19] [%]	inhibition [20] [%]
COC(=O)Nc1nc2cc(Oc3cccc(NC(=O)Nc4cc(C(F)(F)F)ccc4F)c3)ccc2[nH]1	8.15	2.88	0.33	0.65	2.71	-1.15	-2.43	3.99	6.3	0.75	1.61	-0.51	0.56	-2.84	0	-1.71	2.62	0.57	1.54	-1.4
CCN1CCC(CC(=O)Nc2n[nH]c3nc(-c4cccs4)c(Br)cc23)CC1	1.96	-2.11	-3.61	-1.44	-2.19	-4.26	-1.56	-5.1	-7.08	0.22	2.34	-3.39	-4.54	-3.02	-1.95	-4.3	-0.25	-1.64	-1.77	0.71
COc1ccc2cc(-c3c(-c4ccncc4)nc(-c4ccc([S+](C)[O-])cc4)n3C)ccc2c1 (centres undefined)	6.51	5.38	4.12	2.71	6.99	2.07	-0.38	12.1	23.1	1.4	3.19	2.73	3	0.66	17	3.38	5.85	4.62	5.2	0.03
COc1cc2ncn(-c3cc(OCc4ccccc4Cl)c(C(N)=O)s3)c2cc1OC	7.08	2.15	1.6	0.55	3.38	-1	2.47	-1.93	9.17	2.47	8.52	-0.24	0.38	3.46	8.43	–	13.2	4.37	13.2	-5.86
Cc1ccc(C(=O)NC2CCCCC2)cc1-c1ccc(C(=O)NCC2CC2)cc1	7.74	5.37	1.76	1.61	0.58	-0.05	-2.24	13.3	17.9	5.55	4.17	3.08	2.29	3.66	5.66	2.75	6.2	4.11	4.7	-0.52
CCCN1CCC(Oc2cc(Nc3nc(Nc4cccc(F)c4C(N)=O)c4cc[nH]c4n3)c(OC)cc2Cl)CC1	13.7	1.47	-1.18	-0.64	0.69	0.9	1.3	0.71	0.3	3.76	16	0.64	8.02	0.06	3.54	-2.81	3.3	0.52	0.96	0.71
CCn1c(-c2nonc2N)nc2c(N3CCCC3)nccc21	-2.7	-2.28	-3.63	-1.4	-1.17	-5.46	-0.23	-3.28	-2.19	2.26	2.34	-2.72	-3.78	-3.71	-1.9	-4	-1.03	0.34	-0.31	3.05
